In the supplement of paper PMC10338343:
± gives the standard deviation.

Test system: MILI (PIWIL2) piRISC loaded with L1MC piRNA (26 nt)
Test: pre-steady-state target cleavage rate (min^-1); guide: L1MC piRNA 5'p-UAACUAAAUACUAUGCAAGCUGUAGG; MIWI and MILI are mouse PIWI proteins and EfPiwi is from a freshwater sponge; tags in brackets are library labels; higher = faster piRNA-guided slicing of the target
In short: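 In this Cleave-'n-Seq assay, uncleaved targets were sequenced and normalised to depth and to weakly complementary targets. They came from a transcribed, DNA-blocked target RNA library […] mixed with 1 nM active affinity-purified piRISC carrying one synthetic guide, with or without 500 nM GTSF1 partner protein, in HEPES–potassium acetate buffer at 33 °C for 0–8 or 0–960 min. After three trials were pooled and k3 was capped at 0.0001 min^-1, the pre-steady-state cleavage rate was obtained from a burst-and-steady-state fit.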

[1] = auxiliary factor: 500 nM mouse GTSF1
[2] = auxiliary factor: none (no GTSF1)
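Further: 1 nM active piRISC with 0.1 nM target library at 33 °C single turnover.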

Row | Sequence | pre-steady-state target cleavage rate [1] | pre-steady-state target cleavage rate [2]
1 | UCCUGGAUCAGCUUGCAAAGUAUUUUGUUA | 0.1 ± 0.018 | 0.00456 ± 0.0025
2 | UCCUGGAUCAGCUUGCAUAGUUAUUAGUUA | 0.0248 ± 0.01 | 0.00466 ± 0.0024
3 | UCCUGGAUGUCCAUGCAUAGUAUAUAGUUA | 0.0181 ± 0.0064 | 0.00373 ± 0.0026
4 | UCCUGGAUGUGCUAGCAUAGUAUUUUGUUA | 0.0587 ± 0.011 | 0.00334 ± 0.0025
5 | UCCUGGAUGUCGUUGCAUAGUAUUUAGUA | 0.148 ± 0.022 | 0.00424 ± 0.0026
6 | UCCUGGAUGUGCUUGAUAGUAUUUAGUUA | 0.00721 ± 0.0036 | 0.00463 ± 0.002
7 | UCCUGGAUGUGCUUGCAUUGUAUUAAGUUA | 0.0663 ± 0.014 | 0.00354 ± 0.0033
8 | UCCUGGAUGUCCUUGCUUAGUAUUUUGUUA | 0.0587 ± 0.018 | 0.00384 ± 0.003
9 | UCCUGGAUCAGCUAGCAUAGAAUUUAGUUA | 0.0367 ± 0.0066 | 0.00247 ± 0.0025
10 | UCCUGGAUGUGCUUGCAAAGUAUUUAGUAA | 0.033 ± 0.0074 | 0.00287 ± 0.0025
11 | UCCUGGAUGUCCAUGCAUAGUAUUUAGUUA | 0.0603 ± 0.016 | 0.00432 ± 0.0026
12 | UCCUGGAUGUCGAAGGCAUAGUAUUUAGUUA | 0.0371 ± 0.0065 | 0.00443 ± 0.0024
13 | UCCUGGAUGUCGAAGCAUAGUAUUUAGGUUA | 0.0552 ± 0.0097 | 0.00259 ± 0.0025
14 | UCCUGGAUGUCGAAGCAUAGUUUUUAGUUA | 0.00892 ± 0.0039 | 0.00397 ± 0.0017
15 | UCCUGGAUGAGCUUGCUUAGUUUUUAGUUA | 0.0134 ± 0.0052 | 0.00418 ± 0.0026
16 | UCCUGGAUGUCGAAGCAUAGUAUUUAAGUUA | 0.064 ± 0.0095 | 0.00425 ± 0.0022
17 | UCCUGGUACUGCUUGCAUAGUAUUUUGUUA | 0.0539 ± 0.019 | 0.00457 ± 0.0034
18 | UCCUGGUACAGCUUGCAAUGUAUUUAGUUA | 0.0755 ± 0.013 | 0.0121 ± 0.0029
19 | UCCUGGUACUGCUUGCAUAGUUUUUAGUUA | 0.0403 ± 0.012 | 0.00996 ± 0.0046
20 | UCCUGGAUGAGGUUGCAUAGUAUAUAGUUA | 0.163 ± 0.04 | 0.00623 ± 0.0021
21 | UCCUCCUACAGCUUGCUAUGUAUUUAGUUA | 0.0502 ± 0.011 | 0.00506 ± 0.0018

Row | Sequence | pre-steady-state target cleavage rate [1] | pre-steady-state target cleavage rate [2]
22 | UCCUGGAUGUGCUUGCUUAGUUUUUAGUUA | 0.011 ± 0.0063 | 0.00656 ± 0.0028
23 | UCCUGGAUGAGCUUGCAAAGUAUUUAGUAA | 0.085 ± 0.015 | 0.00635 ± 0.0025
24 | UCCUGGUACAGCUUCCAUUGUAUUUAGUUA | 0.113 ± 0.039 | 0.00415 ± 0.0035
25 | UCCUGGAUGUCGAAGCAUAGUAUUUGGUUA | 0.0178 ± 0.0055 | 0.00505 ± 0.0019
26 | UCCUGGAUGUCGUUGCAUAGUAUAUAGUUA | 0.155 ± 0.028 | 0.00761 ± 0.0026
27 | UCCUGGAUGAGCAUGCUUAGUAUUUAGUUA | 0.115 ± 0.011 | 0.0087 ± 0.0027
28 | UCCUGGAUCAGCUAGCAUAGUAUUUUGUUA | 0.19 ± 0.021 | 0.00333 ± 0.0023
29 | UCCUGGAUCAGGAAGCAUAGUAUUUAGUAA | 0.0716 ± 0.014 | 0.00297 ± 0.0022
30 | UCCUGGAUGUCCUUGGAUAGUAUUAAGUUA | 0.207 ± 0.037 | 0.00484 ± 0.0024
31 | UCCUGGAUGAGCUAGCAAAGUAUUUAGUUA | 0.0455 ± 0.0079 | 0.00456 ± 0.0024
32 | UCCUGGAUGUCGUUGCAUAGUAUUUAAGUUA | 0.191 ± 0.032 | 0.00676 ± 0.0028
33 | UCCUCCUACAGCUACCAUAGUAUUUAGUUA | 0.2 ± 0.021 | 0.00448 ± 0.0023
34 | UCCUGCUACAUCUUGCAUAGUAUUUAGUUA | 0.239 ± 0.02 | 0.0095 ± 0.0022
35 | UCCUGGAUGUCCAAGCAUAGUAUUUAGUUA | 0.0263 ± 0.0097 | 0.00547 ± 0.0023
36 | UCCUGGAUGUGCUUGCAAAGUAUUUACUUA | 0.0114 ± 0.0052 | 0.00362 ± 0.0028
37 | UCCUGGAACAGCUUGCAUAGUAGUUUAGUUA | 0.175 ± 0.013 | 0.00337 ± 0.0031
38 | UCCUGGAUGUCGUUGCAUAGUAUUGAGUUA | 0.0312 ± 0.011 | 0.00363 ± 0.0032
39 | UCCUGGAUGAGCUUGGUAAGUAUUUAGUUA | 0.009 ± 0.0036 | 0.00405 ± 0.0023
40 | UCCUGGAUGAGCUAGCUUAGUAUUUAGUUA | 0.13 ± 0.012 | 0.00773 ± 0.0023
41 | UCCUGGAUGUCGUUGCAUAGUAUCUUAGUUA | 0.0991 ± 0.021 | 0.00848 ± 0.0026
42 | UCCUGGAAGAGCUAGCAUAGUAUUUAGUUA | 0.212 ± 0.016 | 0.00677 ± 0.0024

Row | Sequence | pre-steady-state target cleavage rate [1] | pre-steady-state target cleavage rate [2]
43 | UCCUGGAUGUCCUUGCUUAGUUUUUAGUUA | 0.0152 ± 0.0067 | 0.00494 ± 0.0023
44 | UCCUGGAUCACCUUGCUUAGUAUUUAGUUA | 0.176 ± 0.025 | 0.008 ± 0.0023
45 | UCCUGGUACAGCUUGCAUAGUUUUAAGUUA | 0.0506 ± 0.014 | 0.00428 ± 0.0033
46 | UCCUGGAUGAGGUUGGAUAGUAUUUAGUUA | 0.132 ± 0.021 | 0.00824 ± 0.0025
47 | UCCUGGAUGUCCUUGCUUAGUAAUUAGUUA | 0.0235 ± 0.0061 | 0.00598 ± 0.0019
48 | UCCUGGAUGAGCUUGCAAAGUAUAUAGUUA | 0.148 ± 0.02 | 0.00576 ± 0.0029
49 | UCCUGGAUGAGCUUGCAUUGUAUUUAGUUA | 0.139 ± 0.013 | 0.00846 ± 0.0023
50 | UCCUGGAUGAGCUUGGAAAGUAUUUAGUUA | 0.0843 ± 0.011 | 0.00571 ± 0.0018
51 | UCCUGGAUGUCGUUGCAUAGUUUUUAGUUA | 0.00524 ± 0.0046 | 0.00595 ± 0.0026
52 | UCCUGGAUCAGCUUGCAUAGUAAAUAGUUA | 0.171 ± 0.024 | 0.00496 ± 0.0026
53 | UCCUGGAUGAGCUUGCUUACUAUUUAGUUA | 0.0357 ± 0.0051 | 0.00365 ± 0.0025
54 | UCCUGGAACAGCUUGGUUAGUAUUUAGUAA | 0.188 ± 0.035 | 0.00709 ± 0.0024
55 | UCCUGGUACAGGUUGCAUAGUAUUUUGUUA | 0.189 ± 0.042 | 0.0111 ± 0.0045
56 | UCCUGGUACAGCUUGCUUAGUAUUUAGUAA | 0.244 ± 0.03 | 0.00308 ± 0.0025
57 | UCCUGGAUGUCGUUGCAUAGUAAUUAGUUA | 0.116 ± 0.022 | 0.00563 ± 0.002
58 | UCCUGGAUGAGCUUGCUUUGUAUUUAGUUA | 0.0408 ± 0.01 | 0.00403 ± 0.0028
59 | UCCUGGAUGUGCUAGCAUAGAAUUUAGUUA | 0.0105 ± 0.0042 | 0.00267 ± 0.0022
60 | UCCUGGAUGAGCUUGCAUAGUAUUUAGUAUA | 0.218 ± 0.028 | 0.00501 ± 0.0033
61 | UCCUGGAUGUGCUUGGAAAGUAUUUAGUUA | 0.0377 ± 0.0067 | 0.00729 ± 0.002
62 | UCCUGGUACACCUUGCAAAGUAUUUAGUUA | 0.0646 ± 0.011 | 0.0081 ± 0.0033
